Assay results from PubChem BioAssay (NCATS).
Records with an inconclusive call do not appear. A call without a number means that no potency is given here. Calls of active or inactive are those of the source. The call rests on the fitted dose curve; in most records, active means well fitted inhibition curve with a large enough effect; inconclusive means small, poorly fitted or top-dose-only effect; inactive means flat fitted curve, though single readings scatter.

biological target: Glutathione peroxidase 1 (Homo sapiens) (UniProt P07203); assay: Primary qHTS Assay for Inhibitors of Recombinant Selenoprotein Glutathione Peroxidase 1 (GPX1) (AID 1845191); settings: recombinant GPX1, GR-coupled NADPH fluorescence, 15 min; series mostly up to 48.8 µM; further: nearly all actives have a fitted effect of over 65% in size
Sequence (P07203 whole entry, looked up): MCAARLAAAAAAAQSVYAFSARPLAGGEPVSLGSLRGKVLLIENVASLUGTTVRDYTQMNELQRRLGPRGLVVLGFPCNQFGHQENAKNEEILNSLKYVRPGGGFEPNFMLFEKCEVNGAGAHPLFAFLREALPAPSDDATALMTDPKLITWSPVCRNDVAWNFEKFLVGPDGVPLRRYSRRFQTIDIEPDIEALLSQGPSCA
Procedure, shortened: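 NADPH consumption tracked by fluorescence at 340/450 nm between t=0 and t=15 min, room temperature. Final mix: 10 nM GPX1, 100 nM glutathione reductase, 1 mM GSH, 0.5 mM NADPH, 0.5 mM cumene hydroperoxide, 0.01% BSA; 30 min compound–enzyme preincubation.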

SMILES | Potency
CCCC(=O)O[C@]1(C(=O)CC)CC[C@H]2[C@@H]3CCC4=CC(=O)CC[C@]4(C)[C@H]3[C@@H](O)C[C@@]21C | inactive
CC(C)C(=O)Nc1cccc(C2CN3CCSC3=N2)c1 (configuration not stated) | inactive
Cc1ccc2c(Cl)cc(Cl)c(O)c2n1 | inactive
CNC[C@H](O)[C@@H](O)[C@H](O)[C@H](O)CO | inactive
CC(C)Cc1ccc(C(C)C(=O)OCc2ccccn2)cc1 (configuration not stated) | inactive
CC(=O)/C=C/C=C1/C2CCC(C2)C1(C)C (configuration not stated) | inactive
O=[N+]([O-])c1ccc(O)c2ncccc12 | inactive
CCC(CN)=C(c1ccccc1)c1ccccc1 | inactive
C[C@]12CCC(=O)C=C1CC[C@@H]1[C@@H]2[C@@H](O)C[C@@]2(C)[C@H]1CC[C@]2(O)C(=O)COC(=O)CCC(=O)O | inactive
NC(=O)C1(N2CCCCC2)CCN(CCCN2c3ccccc3CCc3ccc(Cl)cc32)CC1 | inactive
CN1CCCN(C(c2ccccc2)c2ccc(Cl)cc2)CC1 (configuration not stated) | inactive
COc1cccc2c1[C@@H]1CN(CCCCn3c(=O)[nH]c4c(sc5ncc(-c6ccccc6)nc54)c3=O)C[C@@H]1CO2 | inactive
CCCCCC1Nc2cc(C(F)(F)F)c(S(N)(=O)=O)cc2S(=O)(=O)N1 (configuration not stated) | inactive
O=C(O)[C@@H](O)[C@H](O)[C@H](O)[C@@H](O)C(=O)O | inactive
CC(C)NCCCC1(C(N)=O)c2ccccc2-c2ccccc21 | inactive
Cc1ccccc1N1CCN(CCc2nnc3n2CCCC3)CC1 | inactive
N#Cc1cc(NC(=O)C(=O)O)c(Cl)c(NC(=O)C(=O)O)c1 | inactive
